Data as given in ChEMBL document CHEMBL1961873, “Compounds: GSK PKIS; Assays: Nanosyn kinase panel” (2012).

Each compound was assayed on Mast/stem cell growth factor receptor Kit (Homo sapiens), P10721 [D816V]. Conditions: at 0.1 µM.
Chain of Mast/stem cell growth factor receptor Kit (Homo sapiens), P10721 [D816V] (P10721 whole entry D816V): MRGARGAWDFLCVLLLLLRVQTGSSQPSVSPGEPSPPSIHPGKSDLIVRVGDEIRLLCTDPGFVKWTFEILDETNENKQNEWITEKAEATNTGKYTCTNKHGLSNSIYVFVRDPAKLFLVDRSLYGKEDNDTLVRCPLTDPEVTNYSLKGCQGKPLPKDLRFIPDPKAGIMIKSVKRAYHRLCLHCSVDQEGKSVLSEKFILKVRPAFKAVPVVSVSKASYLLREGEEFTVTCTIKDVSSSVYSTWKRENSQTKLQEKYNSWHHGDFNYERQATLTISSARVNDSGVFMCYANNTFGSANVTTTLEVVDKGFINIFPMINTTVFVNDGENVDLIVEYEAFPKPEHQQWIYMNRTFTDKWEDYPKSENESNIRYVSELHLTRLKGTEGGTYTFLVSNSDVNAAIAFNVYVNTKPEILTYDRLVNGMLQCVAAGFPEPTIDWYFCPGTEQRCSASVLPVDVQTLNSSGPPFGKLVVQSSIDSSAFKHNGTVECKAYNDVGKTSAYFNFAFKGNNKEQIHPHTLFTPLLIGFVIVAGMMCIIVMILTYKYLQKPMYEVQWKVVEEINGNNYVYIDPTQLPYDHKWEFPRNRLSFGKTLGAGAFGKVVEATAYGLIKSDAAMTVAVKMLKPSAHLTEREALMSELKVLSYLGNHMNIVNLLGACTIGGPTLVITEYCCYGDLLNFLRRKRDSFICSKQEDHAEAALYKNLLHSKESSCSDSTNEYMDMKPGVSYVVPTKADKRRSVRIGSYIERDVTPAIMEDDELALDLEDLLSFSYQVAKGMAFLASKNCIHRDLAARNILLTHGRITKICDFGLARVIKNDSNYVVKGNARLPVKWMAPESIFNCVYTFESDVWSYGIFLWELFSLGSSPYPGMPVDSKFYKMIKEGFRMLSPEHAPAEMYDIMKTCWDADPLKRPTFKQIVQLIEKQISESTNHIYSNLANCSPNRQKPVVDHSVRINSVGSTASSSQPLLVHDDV

SMILES | inhibition
N#Cc1c(NC(=O)c2cccc3ccccc23)sc2c1CCCC2 | 1.1%
COc1cc(C=NNc2ncnc3c2cnn3-c2ccccc2)ccc1O | 2.68%
CC(C)=Cc1cccc2c1/C(=N/Nc1ccc(S(N)(=O)=O)cc1)C(=O)N2 | 2.15%
Cc1ccc(NC(=O)c2ccnc(N3CCCC3)c2)cc1-c1ccc(C(=O)NCC2CC2)cc1 | 2.61%
Nc1nc(-c2ccc3c(c2)C(=Cc2cc(Br)c(O)c(Br)c2)C(=O)N3)cs1 | 0.19%
CS(=O)(=O)CCNCc1ccc(-c2ccc3ncnc(Nc4ccc(OCc5cccc(F)c5)c(C(F)(F)F)c4)c3c2)o1 | 5.18%
COc1ccc(-c2coc3ncnc(N)c23)cc1 | 5.53%
CCCN1CCC=C(c2ccc(Nc3nc(Nc4ccccc4C(N)=O)c4cc[nH]c4n3)c(C)c2)C1 | 7.12%
O=C1NC(=O)C(c2cccc(Cl)c2)=C1Nc1ccc(O)c(Cl)c1 | 0.75%
COc1cc2ncn(-c3cc(O[C@H](C)c4ccccc4Cl)c(C(N)=O)s3)c2cc1OC | 4.82%
CC1=C(C(=O)Nc2ccc3[nH]ncc3c2)C(c2ccc3ccccc3c2)CC(=O)N1 (stereo unspecified) | 0.15%
O=C1NC(=O)C(c2ccc(Cl)cc2)=C1Nc1ccc(Cl)c(C(=O)O)c1 | -3.8%
c1cnn2ncc(-c3ccnc(Nc4ccc5c(c4)OCCO5)n3)c2c1 | 3.21%
COc1cc2ncn(-c3cc(O[C@@H](C)c4ccccc4Cl)c(C(N)=O)s3)c2cc1OC | 3.28%
CCn1c(-c2nonc2N)nc2c(C#CC(C)(C)O)nc(CN3CCCC3)cc21 | -0.84%
CCn1c(-c2nonc2N)nc2ccncc21 | -0.01%
CNC(=O)c1cncc(/C=C/c2c(Cl)cccc2Cl)c1 | 2.74%

SMILES | inhibition
Cc1nnc(-c2ccc(C)c(-c3ccc(C(=O)Nc4cccc(C#N)c4)cc3)c2)o1 | 2.18%
CN(C)c1cc2c(Nc3ccc4nc(Cc5ccccc5)[nH]c4c3)ncnc2cn1 | 7.07%
Cc1cccc(-c2n[nH]cc2-c2ccc3ncccc3n2)n1 | 3.77%
CS(=O)(=O)CCN(CC#N)Cc1ccc(-c2ccc3ncnc(Nc4ccc(OCc5cccc(F)c5)c(Cl)c4)c3c2)o1 | 3.19%
CCn1c(-c2nonc2N)nc2c(C#CC(C)(C)O)nc(OC[C@@H](N)c3ccccc3)cc21 | -1.77%
CC(=O)Nc1cccc(C#Cc2cncnc2Nc2ccc(OCc3cccc(F)c3)c(Cl)c2)n1 | -0.94%
CC1=C(C(=O)Nc2ccc3[nH]ncc3c2)C(c2ccc(Cl)c(Cl)c2)CC(=O)N1 (stereo unspecified) | -0.94%
O=C1Nc2ccc(C(=O)c3ccco3)cc2C1=Cc1cc(Cl)c(O)c(Cl)c1 | 1.83%
CS(=O)(=O)Nc1ccc(N/C=C2\C(=O)Nc3ccccc32)cc1 | -1.84%
COc1cc2ncn(-c3cc(OCc4ccccc4Cl)c(C(N)=O)s3)c2cc1OC | 0.27%
Fc1cccc(COc2ccc(Nc3ncnc4sc(-c5cccs5)cc34)cc2Cl)c1 | 4.5%
[O-][S+]1CCN(Cc2ccc(-c3ccc4ncnc(Nc5ccc(OCc6ccccc6)c(F)c5)c4c3)o2)CC1 | 2.25%
Cc1ccc(C(=O)NC2CCCCC2)cc1-c1ccc(C(=O)NCC2CC2)cc1 | 3.74%
Cc1nn(C)c2cc(N(C)c3ccnc(Nc4cccc(S(N)(=O)=O)c4)n3)ccc12 | 2.13%
CCN1CCC(CC(=O)Nc2n[nH]c3nc(-c4cccs4)c(Br)cc23)CC1 | -1.28%
COc1ccc(-c2nn3ncccc3c2-c2ccnc(Nc3ccc(Cl)c(C(F)(F)F)c3)n2)cc1 | 0.87%

The compounds below were run on Mast/stem cell growth factor receptor Kit (Homo sapiens), P10721 [D816V]. Conditions: at 1 µM.

SMILES | inhibition
N#Cc1c(NC(=O)c2cccc3ccccc23)sc2c1CCCC2 | 2.67%
COc1cc(C=NNc2ncnc3c2cnn3-c2ccccc2)ccc1O | 8.84%
CC(C)=Cc1cccc2c1/C(=N/Nc1ccc(S(N)(=O)=O)cc1)C(=O)N2 | 4.23%
Cc1ccc(NC(=O)c2ccnc(N3CCCC3)c2)cc1-c1ccc(C(=O)NCC2CC2)cc1 | 7.08%
Nc1nc(-c2ccc3c(c2)C(=Cc2cc(Br)c(O)c(Br)c2)C(=O)N3)cs1 | -1.02%
CS(=O)(=O)CCNCc1ccc(-c2ccc3ncnc(Nc4ccc(OCc5cccc(F)c5)c(C(F)(F)F)c4)c3c2)o1 | 2.67%
COc1ccc(-c2coc3ncnc(N)c23)cc1 | -0.06%
CCCN1CCC=C(c2ccc(Nc3nc(Nc4ccccc4C(N)=O)c4cc[nH]c4n3)c(C)c2)C1 | 3.39%
O=C1NC(=O)C(c2cccc(Cl)c2)=C1Nc1ccc(O)c(Cl)c1 | -6.88%
COc1cc2ncn(-c3cc(O[C@H](C)c4ccccc4Cl)c(C(N)=O)s3)c2cc1OC | 14.6%
CC1=C(C(=O)Nc2ccc3[nH]ncc3c2)C(c2ccc3ccccc3c2)CC(=O)N1 (stereo unspecified) | -0.63%
O=C1NC(=O)C(c2ccc(Cl)cc2)=C1Nc1ccc(Cl)c(C(=O)O)c1 | -3.02%
c1cnn2ncc(-c3ccnc(Nc4ccc5c(c4)OCCO5)n3)c2c1 | 9.72%
COc1cc2ncn(-c3cc(O[C@@H](C)c4ccccc4Cl)c(C(N)=O)s3)c2cc1OC | 6.34%
CCn1c(-c2nonc2N)nc2c(C#CC(C)(C)O)nc(CN3CCCC3)cc21 | 1.18%
CCn1c(-c2nonc2N)nc2ccncc21 | -2.39%
CNC(=O)c1cncc(/C=C/c2c(Cl)cccc2Cl)c1 | 1.88%

SMILES | inhibition
Cc1nnc(-c2ccc(C)c(-c3ccc(C(=O)Nc4cccc(C#N)c4)cc3)c2)o1 | 2.02%
CN(C)c1cc2c(Nc3ccc4nc(Cc5ccccc5)[nH]c4c3)ncnc2cn1 | 7.56%
Cc1cccc(-c2n[nH]cc2-c2ccc3ncccc3n2)n1 | 18%
CS(=O)(=O)CCN(CC#N)Cc1ccc(-c2ccc3ncnc(Nc4ccc(OCc5cccc(F)c5)c(Cl)c4)c3c2)o1 | 2.53%
CCn1c(-c2nonc2N)nc2c(C#CC(C)(C)O)nc(OC[C@@H](N)c3ccccc3)cc21 | 1.93%
CC(=O)Nc1cccc(C#Cc2cncnc2Nc2ccc(OCc3cccc(F)c3)c(Cl)c2)n1 | 3.5%
CC1=C(C(=O)Nc2ccc3[nH]ncc3c2)C(c2ccc(Cl)c(Cl)c2)CC(=O)N1 (stereo unspecified) | 1.14%
O=C1Nc2ccc(C(=O)c3ccco3)cc2C1=Cc1cc(Cl)c(O)c(Cl)c1 | 0.61%
CS(=O)(=O)Nc1ccc(N/C=C2\C(=O)Nc3ccccc32)cc1 | -0.2%
COc1cc2ncn(-c3cc(OCc4ccccc4Cl)c(C(N)=O)s3)c2cc1OC | -0.43%
Fc1cccc(COc2ccc(Nc3ncnc4sc(-c5cccs5)cc34)cc2Cl)c1 | 1.72%
[O-][S+]1CCN(Cc2ccc(-c3ccc4ncnc(Nc5ccc(OCc6ccccc6)c(F)c5)c4c3)o2)CC1 | -1.53%
Cc1ccc(C(=O)NC2CCCCC2)cc1-c1ccc(C(=O)NCC2CC2)cc1 | 0.6%
Cc1nn(C)c2cc(N(C)c3ccnc(Nc4cccc(S(N)(=O)=O)c4)n3)ccc12 | 5.94%
CCN1CCC(CC(=O)Nc2n[nH]c3nc(-c4cccs4)c(Br)cc23)CC1 | -0.19%
COc1ccc(-c2nn3ncccc3c2-c2ccnc(Nc3ccc(Cl)c(C(F)(F)F)c3)n2)cc1 | 4.92%
